Experiment [1] can be described thus: Viability qHTS for spleen associated tyrosine kinase inhibitor (SYKi) naive MV4-11 cells (AID 1963823). Note: nearly all actives have a fitted effect of over 40% in size. The procedure, abridged: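 Read-out: CellTiter-Glo luminescence. Exposure: 72 hr, 37 C, 5% CO2, 95% humidity. Cells: MV4-11 without SYK inhibitor history, 500/well, qHTS format.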
(In qHTS, concentration-response curves come from the screen itself.)

The nature of experiment [2]: Viability qHTS for spleen associated tyrosine kinase inhibitor (SYKi) drug resistant MV4-11 cells (AID 1963824). Note: nearly all actives have a fitted effect of over 35% in size. The procedure, abridged: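 SYK inhibitor-resistant MV4-11 AML cells, 500 per well, added to predispensed compounds and incubated 72 hr at 37 C, 5% CO2. Viability measured by CellTiter-Glo luminescence after 10 min at room temperature.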

Results filed as inconclusive are left out. A number with no mark means an inactive call. The source made the active and inactive calls. Calls come from the whole dose curve; as a rule, active = well fitted cell-killing curve with a large enough effect; inconclusive = small, poorly fitted or top-dose-only effect, or effect the other way; inactive = no such curve, though single readings can be large or run the other way.
Potency is the fitted concentration of half-maximal effect.

Consider `C/C=C/C=C/C=C/C(=O)N(C)C(C(=O)NC(C)C(=O)N1CCCC1C(N)=O)C(C)C` (stereo not given), for which the Potency entry in experiment [1] and in experiment [2] was “inactive” in each case.

Take `CC(CN1c2ccccc2Sc2ccccc21)N(C)C` (stereo not given): the Potency result in experiment [1] and in experiment [2] was “inactive” throughout.

`Cc1ncc([N+](=O)[O-])n1C[C@H](O)CN1CCOCC1`: the Potency result in experiment [1] and in experiment [2] was “inactive” each time.

In the case of `Cc1ccccc1-c1cc(N2CCN(C)CC2)ncc1N(C)C(=O)C(C)(C)c1cc(C(F)(F)F)cc(C(F)(F)F)c1`, the Potency entry in experiment [1] and in experiment [2] was “inactive” throughout.

Regarding `CC(C)CCC[C@@H](C)[C@H]1CC[C@H]2[C@@H]3CC=C4C[C@@H](OC(=O)NCCN(C)C)CC[C@]4(C)[C@H]3CC[C@]12C`, the Potency in experiment [1] is 20600 nM (active); in experiment [2], 16400 nM (active).

In the case of `CCC(C)C1NC(=O)C2CCCN2C(=O)C(C(C)C)NC(=O)c2ccccc2NC(=O)C(Cc2ccc(O)cc2)NC(=O)C(C)NC(=O)C(C(C)O)NC1=O` (stereo not given), the Potency entry in experiment [1] and in experiment [2] was “inactive” throughout.

Consider `CCC[C@@]1(CCc2ccccc2)CC(O)=C([C@H](CC)c2cccc(NS(=O)(=O)c3ccc(C(F)(F)F)cn3)c2)C(=O)O1`, for which the figures for the Potency in experiment [1] and in experiment [2] were 20600 nM (active) and 23100 nM (active), respectively.

For the compound `COc1cc(N2CCC(O)CC2)ccc1Nc1nc(Nc2ccccc2S(=O)(=O)C(C)C)c2[nH]cnc2n1`, the Potency was 1300 nM (active) in experiment [1] and 2060 nM (active) in experiment [2].

On to `CC(=O)O[C@@H]1[C@H](O[C@@H]2O[C@H](CO)[C@@H](O)[C@H](O)[C@H]2O)[C@@H](O[C@@H]2O[C@@H](C)[C@H](O)[C@@H](O[C@@H]3O[C@H](CO)[C@@H](O)[C@H](O)[C@H]3O)[C@H]2O)[C@H](OC(=O)[C@]23CCC(C)(C)C[C@H]2C2=CCC4[C@@]5(C)C[C@H](O)[C@H](O[C@@H]6O[C@H](C(=O)O)[C@@H](O)[C@H](O)[C@H]6O)[C@@](C)(C(=O)O)C5CC[C@@]4(C)[C@]2(C)CC3)O[C@@H]1C` (stereo not given in full), for which the viability (% of control) in experiment [1] is 81.2% [at 9.25 µM]. Further, the viability, % of control in experiment [2] is 91.2% [at 9.25 µM].

Consider `Cc1cc2ncc(C(=O)NCC(C)(C)NCC(=O)N3CCC[C@H]3C#N)cn2n1`, for which the Potency result in experiment [1] and in experiment [2] was “inactive” in each case.

Consider `CC1(C)CC[C@]23CO[C@@]4(CCC5[C@@]6(C)CC[C@H](O[C@@H]7OC[C@H](O[C@@H]8O[C@H](CO)[C@@H](O)[C@H](O)[C@H]8O)[C@H](O)[C@H]7O[C@@H]7O[C@H](CO)[C@@H](O[C@@H]8O[C@H](CO)[C@@H](O)[C@H](O)[C@H]8O)[C@H](O)[C@H]7O)[C@@](C)(CO)C6CC[C@@]5(C)[C@]4(C)C[C@H]2OC2OCC(O)C(O)C2O)C3C1` (stereo not given in full), for which the Potency was 1950 nM (active) in experiment [1] and 3090 nM (active) in experiment [2].

As to `CC(C)=CCC(O)[C@](C)(O)C1[C@H](O)C[C@@]2(C)C3CC=C4C(C[C@H](O)[C@@H](O[C@@H]5O[C@H](CO)[C@@H](O)[C@H](O)[C@H]5O)C4(C)C)[C@]3(C)C(=O)C[C@]12C` (stereo not given in full), the Potency entry in experiment [1] and in experiment [2] was “inactive” throughout.

As to `C[C@@H]1C(=O)O[C@H]2[C@H](O)C34[C@H]5C[C@@H](C(C)(C)C)C36[C@@H](OC(=O)[C@@H]6O)O[C@@]4(C(=O)O5)[C@@]12O` (stereo not given in full), the Potency entry in experiment [1] and in experiment [2] was “inactive” each time.

With `O=C(/C=C/c1ccc(O)cc1)OC[C@H]1O[C@H](O[C@@]2(CO)O[C@@H](CO)[C@H](O)[C@H]2O)[C@H](O)[C@@H](O)[C@@H]1O`, the Potency result in experiment [1] and in experiment [2] was “inactive” in each case.

As to `CC1OC(OC2C(O)C(OC3CCC4(C)C(CCC5(C)C4CC=C4C6CC(C)(COC7OC(CO)C(O)C(O)C7O)CC(O)C6(C)CCC45C)C3(C)C)OC(C(=O)O)C2O)C(O)C(O)C1OC1OCC(O)C(O)C1O` (stereo not given), in experiment [1], the viability (% of control) was 54% [at 9.25 µM]. Also, in experiment [2], the viability, % of control is 85% [at 9.25 µM].

In the case of `Cn1ncc(Cl)c1-c1cc(C(=O)N[C@H](CN)Cc2ccc(F)c(F)c2)oc1Cl`, the results for the Potency in experiment [1] and in experiment [2] were 2590 nM (active) and 8200 nM (active), respectively.

In the case of `CCOC(=O)c1cnc2ccc(-c3cncc(NS(=O)(=O)c4ccccc4)c3)cn12`, the Potency was 326 nM (active) in experiment [1] and 231 nM (active) in experiment [2].

For `CC1OC(OC2CCC3(C)C(CCC4(C)C3CC=C3C5CC(C)(C)CCC5(C(=O)OC5OC(CO)C(O)C(O)C5O)CCC34C(=O)O)C2(C)C)C(O)C(O)C1O` (stereo not given), the Potency entry in experiment [1] and in experiment [2] was “inactive” throughout.

Take `C[C@@H]1O[C@@H](O[C@H]2[C@@H]3C=CO[C@@H](O[C@@H]4O[C@H](CO)[C@@H](O)[C@H](O)[C@H]4O)[C@@H]3[C@@]3(CO)O[C@@H]23)[C@H](O)[C@H](OC(=O)/C=C/c2ccc(O)c(O)c2)[C@H]1O`: the Potency result in experiment [1] and in experiment [2] was “inactive” in each case.

Take `CC(=O)OCC(=O)[C@@]1(O)[C@H](OC(C)=O)C[C@H]2[C@@H]3CCC4=CC(=O)C=C[C@]4(C)[C@@]3(F)[C@@H](O)C[C@@]21C`: the Potency result in experiment [1] and in experiment [2] was “inactive” in each case.
